This note sets out measurements from the supplement of paper PMC5919970.

The subject of this assay is TYKNU. Briefly: fractional viability relative to vehicle; TYKNU is a high-grade serous ovarian cancer line; higher = less growth inhibition. The conditions noted are these: 72 h, genotype: OPA1 knockout (sgOPA1 #2). The gist of the method: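 TYKNU control cells or lentiCRISPRv2 knockout derivatives were seeded at 500 cells per well into drug-stamped 384-well plates holding a ~2100-compound library at 2 or 10 μM, in duplicate. Cells were grown at 37 °C in 5% CO2 in RPMI 1640 with 10% FBS, and drug treatment lasted 72 h. Viability was read by Cell Titer Glo luminescence. Duplicate treatment wells were averaged and normalised to duplicate control wells from the same plate position.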

Each structure is given as a SMILES string. Where a name gives a salt, the structure may show the parent alone. In all, about 2,000 compounds were measured (“fractional viability relative to vehicle”: median about 0.92, lowest 2% from about 0.11 on). This is one part of a sample in which the lowest values are shown more often than they occur.

`CC(C)Nc1cc(-c2c[nH]c(C(=O)N[C@H](CO)c3cccc(Cl)c3)c2)c(Cl)cn1` showed a fractional viability (2uM) of 0.453 and a fractional viability (10uM) of 0.36.
The like results for `Cc1cc([N+](=O)[O-])ccc1NS(=O)(=O)c1cc(Cl)ccc1Cl` were, in that order, 0.656 and 0.476.
The like results for `CS(=O)(=O)N1CCN(Cc2cc3nc(-c4cccc5[nH]ncc45)nc(N4CCOCC4)c3s2)CC1` were, in that order, 0.824 and 0.658.
In turn, `COc1cc(-c2ncn(/C=C\C(=O)OC(C)C)n2)cc(C(F)(F)F)c1` showed a fractional viability (2uM) of 0.22 and a fractional viability (10uM) of 0.259.
The like results for `COc1ccc(C[C@H](NC(=O)[C@H](C)NC(=O)CN2CCOCC2)C(=O)N[C@@H](Cc2ccccc2)C(=O)[C@@]2(C)CO2)cc1` were, in that order, 0.149 and 0.144.
For `CCO[C@@H]1OC(=O)C[C@@H]1NC(=O)[C@@H]1CCCN1C(=O)[C@@H](NC(=O)c1ccc(N)c(Cl)c1)C(C)(C)C` the same measures were 0.969 and 0.919.
The like results for `Clc1ccc(C(Cn2ccnc2)OCc2ccc(Sc3ccccc3)cc2)c(Cl)c1` (stereo not given) [Fenticonazole Nitrate] were, in that order, 0.933 and 0.911.
Take `O=[N+]([O-])c1ccc(Nc2nc(N3CCOCC3)nc(N3CCOCC3)n2)cc1`: the fractional viability was found to be 0.893 (2uM) and 0.934 (10uM).
For `CC(C)(C)c1ccc(S(=O)(=O)/C=C/C#N)cc1` the same measures were 0.357 and 0.0658.
For `Cc1c[nH]c(/C=C2\C(=O)Nc3ccccc32)c1CCC(=O)O` the same measures were 0.793 and 0.846.
The like results for `C=CC(=O)Nc1ccc2ncnc(Nc3cccc(Br)c3)c2c1` were, in that order, 0.982 and 0.588.
Molecule `O=C(O)c1cc(=O)c2ccccc2o1` [Chromocarb] returned a fractional viability (2uM) of 0.872 and a fractional viability (10uM) of 0.816.
The like results for `CNCc1ccc(C)c(NC(=O)c2ccc(Nc3nc(-c4ccccc4)c4ccccc4n3)cc2)c1` were, in that order, 1.13 and 0.134.
For `O=C(O)CCNC(=O)c1ccccc1` [Betamipron] the same measures were 1.14 and 0.982.
The like results for `CCCCCCCCCCCCc1ccc(S(=O)(=O)Nc2nncs2)cc1` were, in that order, 1.06 and 1.05.
On to `C=CC(=O)Nc1cccc(Oc2nc(Nc3ccc(N4CCN(C)CC4)cc3OC)ncc2Cl)c1`, for which the fractional viability (2uM) was determined as 0.964 and the fractional viability (10uM) came out at 0.766.
The like results for `NC(CO)(CO)CO` [Trometamol] were, in that order, 0.883 and 0.842.
The like results for `CC(C=CC(=O)NO)=CC(C)C(=O)c1ccc(N(C)C)cc1` (stereo not given) [Trichostatin A (TSA)] were, in that order, 0.335 and 0.298.
Regarding `C1=N/C2=N/c3ccc(OCCN4CCCC4)c(c3)COC/C=C/COCc3cccc(c3)C(=C1)N2` [Pacritinib (SB1518)], the fractional viability (2uM) worked out at 0.318 and the fractional viability (10uM) turned out to be 0.0734.
The like results for `CNc1cccc(CCOc2ccc3c(c2)CN(CC(F)(F)F)C(=O)[C@H](CC(=O)O)C3)n1` were, in that order, 0.781 and 0.671.
Turning to `C[C@H](Nc1ncnc2nc[nH]c12)c1cc2cccc(Cl)c2c(=O)n1-c1ccccc1`, the fractional viability by setting is: (2uM) 0.926; (10uM) 1.05.
For `Cc1ccc(C(=O)Nc2ccc(CN3CCN(C)CC3)c(C(F)(F)F)c2)cc1C#Cc1cnc2[nH]ncc2c1` the same measures were 0.589 and 0.115.
For `CN(C)Cc1cccc(N/C(=C2\C(=O)Nc3cc(C(N)=O)ccc32)c2ccccc2)c1` the same measures were 0.93 and 0.993.
In the case of `c1ccc2c(CCNc3ccc(Nc4ccncc4)cc3)c[nH]c2c1`, the fractional viability reads like this: (2uM) 0.485; (10uM) 0.15.
For `CC(C)c1nc(N(C)S(C)(=O)=O)nc(-c2ccc(F)cc2)c1/C=C/[C@@H](O)C[C@@H](O)CC(=O)O` [Rosuvastatin Calcium] the same measures were 1.06 and 1.07.
For `CCN(CC)CCN(Cc1ccc(-c2ccc(C(F)(F)F)cc2)cc1)C(=O)Cn1c(SCc2ccc(F)cc2)nc(=O)c2c1CCC2` the same measures were 0.76 and 0.0367.
As for `CCC[C@H](NC(=O)/C(C#N)=C/c1cccc(Br)n1)c1ccccc1` [Degrasyn (WP1130)], the fractional viability was 0.343 (2uM) and 0.0765 (10uM).
As to `O=C(c1ccc(OCCCc2c[nH]cn2)cc1)C1CC1` [Ciproxifan], the fractional viability is, setting by setting: (2uM) 1.1; (10uM) 0.986.
For `C[C@H]1O[C@@H](O[C@H]2[C@@H](O)C[C@H](O[C@H]3[C@@H](O)C[C@H](O[C@H]4CC[C@@]5(C)[C@H](CC[C@@H]6[C@@H]5C[C@@H](O)[C@]5(C)[C@@H](C7=CC(=O)OC7)CC[C@]65O)C4)O[C@@H]3C)O[C@@H]2C)C[C@H](O)[C@@H]1O` [Digoxin] the same measures were 0.141 and 0.0738.
For `Cc1ccc(C(=O)N(CCCN)[C@@H](c2nc3cc(Cl)ccc3c(=O)n2Cc2ccccc2)C(C)C)cc1` the same measures were 0.71 and 0.309.
For `CC(C)NCCCn1c(Sc2cc3c(cc2I)OCO3)nc2c(N)ncnc21` the same measures were 0.428 and 0.48.
In turn, `O=C(c1cncc(Br)c1)N1CCC(N2CCCC2)CC1` displayed a fractional viability (2uM) of 0.797 and a fractional viability (10uM) of 0.838.
As to `CC(C)(C)C(=O)Nc1ccc2c(c1)C(=O)C(=O)c1ccccc1-2`, the fractional viability reads like this: (2uM) 0.181; (10uM) 0.0604.
`C=CCNC1=C2C[C@@H](C)C[C@H](OC)[C@H](O)[C@@H](C)/C=C(\C)[C@H](OC(N)=O)[C@@H](OC)/C=C\C=C(/C)C(=O)NC(=CC1=O)C2=O` [17-AAG (Tanespimycin)]: the fractional viability is, setting by setting: (2uM) 0.652; (10uM) 0.468.
The like results for `CC1=CC(=O)c2ccccc2C1=O` [Menadione] were, in that order, 0.94 and 0.75.
For `c1ccc(Cn2c(-c3ccc(OC[C@H](C4CCNCC4)n4c(-c5ccccc5)nc5ccccc54)cc3)nc3ccccc32)cc1` [Deltarasin] the same measures were 1.14 and 0.0644.
For `NC(=O)c1nc(F)cnc1O` [Favipiravir (T-705)] the same measures were 0.744 and 0.765.
With `COc1cccc2c1C(=O)c1c(O)c3c(c(O)c1C2=O)C[C@@](O)(C(C)=O)C[C@@H]3O[C@H]1C[C@H](N)[C@H](O)[C@H](C)O1` [Daunorubicin HCl], the fractional viability (2uM) turned out to be 0.568 and the fractional viability (10uM) was found to be 0.108.
The like results for `Nc1ncnc2c1C(=O)N(c1ccc([C@H]3CC[C@H](CC(=O)O)CC3)cc1)CCO2` were, in that order, 0.723 and 0.773.
For `CNC(=O)c1ccccc1Oc1nc(Nc2cc(OC)c(OC)c(OC)c2)ncc1Br` the same measures were 0.717 and 0.828.
The like results for `CO[C@@H](C(=O)N1Cc2[nH]nc(NC(=O)c3ccc(N4CCN(C)CC4)cc3)c2C1)c1ccccc1` were, in that order, 0.964 and 0.815.
Molecule `CC(=O)c1cc([N+](=O)[O-])c(Sc2cccc(Cl)c2Cl)s1` came in with a fractional viability (2uM) of 0.895 and a fractional viability (10uM) of 0.2.
The like results for `CN1CCN(C(=O)c2cc3cc(Cl)ccc3[nH]2)CC1` were, in that order, 1.08 and 1.08.
Regarding `COc1ccc(-c2cnc3c(-c4cccc5ncccc45)cnn3c2)cc1`, the fractional viability (2uM) was determined as 1.15 and the fractional viability (10uM) was 1.2.
For `CCOC(=O)N[C@@H]1CC[C@@H]2[C@@H](C1)C[C@H]1C(=O)O[C@H](C)[C@H]1[C@H]2/C=C/c1ccc(-c2cccc(F)c2)cn1` [Vorapaxar] the same measures were 0.913 and 1.06.
The like results for `CNC(=O)c1cc(Oc2ccc3nc(N[C@@H]4CCCC[C@H]4O)sc3c2)ccn1` were, in that order, 0.831 and 0.74.
For `O=C(Cc1cccc(OC(F)(F)F)c1)Nc1ccc(CCCCc2nnc(NC(=O)Cc3ccccn3)s2)nn1` the same measures were 0.25 and 0.2.
Consider `CC(=O)Nc1cccc2c1c(Sc1ccc(Cl)cc1)c(C)n2CC(=O)O`, for which the fractional viability is 0.976 (2uM) and 0.913 (10uM).
Take `COc1cc2nc(N3CCCC3)nc(NCCCCCN3CCCC3)c2cc1OC`: the fractional viability by setting is: (2uM) 0.679; (10uM) 0.0949.
The like results for `O=C(O)CCC(=O)Nc1ccc(Br)cn1` [Bikinin] were, in that order, 0.818 and 0.759.
The like results for `CCn1c(=O)c(-c2ccc(-c3cncs3)cc2Cl)cc2cnc(Nc3ccc(N4CCN(C)CC4)cc3)nc21` were, in that order, 0.914 and 0.64.
The like results for `Cc1ccc(-c2c(-c3nn(C)c4ncnc(N5CC[C@H](N6CCCCC6)C5)c34)cnn2C)cc1` were, in that order, 0.983 and 1.09.
`C[C@H](NC(=O)[C@@H](O)c1cc(F)cc(F)c1)C(=O)N[C@@H]1C(=O)N(C)c2ccccc2-c2ccccc21` registered a fractional viability (2uM) of 1.2 and a fractional viability (10uM) of 1.02.
For `CNC(=O)[C@@H](NC(=O)[C@H](CC(C)C)[C@H](O)C(=O)NO)C(C)(C)C` [Marimastat(BB-2516)] the same measures were 0.952 and 0.73.
For `CNC(=O)c1ccccc1Nc1nc(Nc2ccc(N3CCOCC3)cc2OC)ncc1Cl` the same measures were 0.987 and 0.532.
Regarding `CC[C@H](CO)Nc1nc(NCc2ccccc2)c2ncn(C(C)C)c2n1` [Roscovitine (Seliciclib,CYC202)], the fractional viability is, setting by setting: (2uM) 1.14; (10uM) 0.913.
The like results for `C#CC[C@H](c1nc2cc(Cl)ccc2c(=O)n1Nc1ccccc1)N(CCCN)C(=O)c1cccc(Cl)c1F` were, in that order, 0.562 and 0.0443.
For `COc1cc2nc(N3CCCN(C)CC3)nc(NC3CCN(Cc4ccccc4)CC3)c2cc1OC` the same measures were 0.506 and 0.0546.
Consider `CN1CCN(Cc2ccc(Nc3ncc(Cl)c(Nc4ccccc4S(=O)(=O)N(C)C)n3)cc2)CC1`, for which the fractional viability is, setting by setting: (2uM) 0.451; (10uM) 0.421.
As to `N#Cc1c(NC(=O)c2cccc3ccccc23)sc2c1CCCC2` [JNK Inhibitor IX], the fractional viability (2uM) turned out to be 0.428 and the fractional viability (10uM) is 0.386.
The like results for `Cc1nc(-c2cccnc2)sc1C(=O)Nc1ccccc1-c1cn2c(CN3CCOCC3)csc2n1` were, in that order, 0.748 and 0.855.
For `CC(=O)Nc1ccc(C(=O)Nc2ccccc2N)cc1` [CI994 (Tacedinaline)] the same measures were 0.755 and 0.434.
The like results for `CCCCCCCCc1ccc(CCC(N)(CO)CO)cc1` [Fingolimod (FTY720) HCl] were, in that order, 1.08 and 0.0752.
Take `COc1nccc(-c2c(-c3ccc(F)cc3)ncn2C2CCC(O)CC2)n1` (stereo not given): the fractional viability was 0.999 (2uM) and 0.786 (10uM).
For the molecule `CN1CCC(Nc2nc(Nc3ccc(Oc4ccccc4)cc3)c3c(=O)[nH]cc(Br)c3n2)CC1`, the fractional viability by setting is: (2uM) 0.289; (10uM) 0.0528.
The like results for `Cc1cccc(-c2[nH]c(C(C)(C)C)nc2-c2ccc3c(c2)OCO3)n1` were, in that order, 1.2 and 0.682.
For `CCCS(=O)(=O)Nc1ccc(F)c(C(=O)c2c[nH]c3ncc(-c4ccc(Cl)cc4)cc23)c1F` [Vemurafenib (PLX4032, RG7204)] the same measures were 1.13 and 1.
For `Nc1cccc(S(=O)(=O)N2CCCN(S(=O)(=O)c3ccc4c(c3)OCCO4)CC2)c1` the same measures were 0.783 and 0.849.
For `CCCCC(F)(F)[C@@]1(O)CC[C@H]2[C@@H](CC(=O)[C@@H]2CCCCCCC(=O)O)O1` [Lubiprostone], the fractional viability worked out at 0.935 (2uM) and 1.03 (10uM).
Consider `CN(C)CCNC(=O)c1cccn2c(=O)c3cc4ccccc4cc3nc12`, for which the fractional viability is 0.61 (2uM) and 0.294 (10uM).
